The target of assay [1] is Cytochrome P450 3A4 (Homo sapiens) (UniProt P08684). Description: qHTS Assay for Inhibitors and Substrates of Cytochrome P450 3A4 (AID 884; active means well fitted curve in the direction sought with a large enough effect; an effect the other way counts as inactive or inconclusive; further: nearly all actives have a fitted effect of over 50% in size; further: potency means the concentration at half of the fitted maximal effect; on activity change, negative = inhibition: on the % scale 0 is the no-effect control and ±100 the full control effect). The method, boiled down:
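20 nM human CYP3A4 with 25 uM Luciferin-PPXE (at KM) in 200 mM KPO4, preincubated 10 min with compound; NADPH regeneration started a 60 min RT reaction. Luciferin detected by luminescence, normalized to 57 uM ketoconazole as full inhibition.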
(In general: qHTS replaces the single test concentration by a dilution series.)

A short description of assay [2]: Confirmation and Secondary Assay for Modulators of Hemoglobin Beta Chain Splicing at IVS2 654 locus (AID 910; active means well fitted curve in the direction sought with a large enough effect; an effect the other way counts as inactive or inconclusive;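 further: HeLa cells stably carrying EGFP split by mutant beta-globin IVS2-654 intron; per-well total GFP intensity by laser scanning cytometry after 2-day treatment; % of control where 0% means no effect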). The method, boiled down: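 Readout: per-well total peak green fluorescence (488 nm ex, 500–520 nm em) from objects 5–250 µm, reflecting correct splicing of an EGFP-654 reporter. Compounds were applied for 2 days at 37 °C to overnight-plated HeLa EGFP-654 cells; controls were DMSO and 500 nM IVS2-654 PNA.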

Assay [3] in a line: Confirmation and Secondary Assay for Modulators of Hemoglobin Beta Chain Splicing at IVS2 705 locus (AID 930; active means well fitted curve in the direction sought with a large enough effect; an effect the other way counts as inactive or inconclusive;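 further: HeLa cells stably expressing the EGFP-705 splicing reporter; GFP fluorescence per well restored by corrected splicing of the IVS2-705 intron in EGFP; % of control where 0% means no effect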). In short, it runs like this:
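Secondary splice-site specificity test uses HeLa expressing CMV-driven EGFP interrupted by IVS2-705; cells were treated 2 days at 37C with 500 nM antisense PNA as positive control.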

Assay [4] can be described thus: qHTS Assay for Lipid Storage Modulators (AID 1519). On activity change, negative = inhibition: on the % scale 0 is the no-effect control and ±100 the full control effect. As to conditions: Drosophila S3 cells, BODIPY lipid droplet/cell ratio, laser cytometry, cells loaded with oleic acid. The method, boiled down:
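Cells seeded at 5,000 per well were treated with compounds over a concentration series and loaded with oleic acid (400 uM, as added). Lipid droplet fluorescence (488 nm excitation, 500-530 nm channel) was read by laser-scanning cytometry and normalized to 20 uM Triacsin C.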

Assay [5] concerns the target Cytochrome P450 3A4 (Homo sapiens) (UniProt P08684). The assay is described as follows: qHTS Assay for Activators of Cytochrome P450 3A4 (AID 885; active means well fitted curve in the direction sought with a large enough effect; an effect the other way counts as inactive or inconclusive; further: nearly all actives have a fitted effect of over 65% in size). The method, boiled down:
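Quantitative HTS format: compounds preincubated with 20nM human CYP3A4 and Luciferin-PPXE substrate at KM, reaction started by NADPH regeneration, stopped after 60 min, luciferase luminescence read 20 min later.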

In assay [6] the target is Cytochrome P450 2D6 (Homo sapiens) (UniProt P10635). The assay is described as follows: Cytochrome P450 family 2 subfamily D member 6 (CYP2D6) small molecule antagonists: luciferase biochemical (cell-free) qHTS assay (AID 1645840; active means well fitted curve in the direction sought with a large enough effect in the repeat runs; an effect the other way counts as inactive or inconclusive; further: on the % scale 0 is the no-effect control and ±100 the full control effect; nearly all actives have a fitted effect of over 55% in size). In short, it runs like this:
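P450-Glo luminescent screen: recombinant CYP2D6 enzyme–proluciferin substrate mix preincubated with compound 10 min at room temperature, then NADPH regeneration added for 1 h at room temperature. Detection reagent added for 20 min; luciferin light read as relative luminescence units.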

In assay [7] the target is Cytochrome P450 2C9 (Homo sapiens) (UniProt P11712). Description: Cytochrome P450 family 2 subfamily C member 9 (CYP2C9) small molecule antagonists: luciferase biochemical (cell-free) qHTS assay (AID 1645842; active means well fitted curve in the direction sought with a large enough effect in the repeat runs; an effect the other way counts as inactive or inconclusive; further: nearly all actives have a fitted effect of over 55% in size; further: potency means the concentration at half of the fitted maximal effect; on activity change, negative = inhibition: on the % scale 0 is the no-effect control and ±100 the full control effect). In short, it runs like this: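 Luminescence, after 20 min with luciferin detection reagent, reflected CYP2C9 turnover during a 1 h NADPH-driven reaction at 37C. Enzyme-substrate mix contained 0.4% bovine serum albumin and was preincubated with compound 10 min at room temperature.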

The nature of assay [8]: Confirmatory qHTS to identify inhibitors of SARS-CoV-2 cell entry (AID 1645844). Further: nearly all actives have a fitted effect of over 45% in size. Further: potency means the concentration at half of the fitted maximal effect. The method, boiled down:
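Luminescence from a luciferase reporter, read 48 hr after pseudotyped-particle addition, gives entry signal, normalised to spike-bearing PP wells and bald PP lacking fusion protein wells. Cells are Expi293F stably expressing human ACE2, compound-pretreated 1 hr.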

Assay [9] can be described thus: Cytotoxicity counterscreen for inhibitors of SARS-CoV-2 cell entry (AID 1645845). Further: nearly all actives have a fitted effect of over 50% in size. As to conditions: outcome: dose series up to 57.1 µM unless noted. In short, it runs like this: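 48 h compound treatment (after 1 h preincubation), HEK293-ACE2 cells, 37 C/5% CO2; ATP luminescence endpoint; normalized to cell wells and media blanks.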
(In general: Counterscreens check selectivity or assay interference.)

The nature of assay [10]: Primary qHTS to identify inhibitors of SARS-CoV-2 cell entry (AID 1645846). Further: nearly all actives have a fitted effect of over 45% in size. As to conditions: SARS-CoV-2 pseudovirus cell entry assay, luminescence; activity change, negative = inhibition: at 57.1 µM (top of the series) unless noted. The method, boiled down: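 Using luciferase-reporting pseudoviruses carrying Wuhan-Hu-1 spike, the screen tracks entry into stably ACE2-expressing cells over 48 hr. Activity is expressed relative to spike particles versus particles lacking any fusion protein.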

The nature of assay [11]: VSVG counterscreen qHTS to identify inhibitors of SARS-CoV-2 cell entry (AID 1645847). Further: nearly all actives have a fitted effect of over 65% in size. Further: potency means the concentration at half of the fitted maximal effect. On activity change, negative = inhibition: on the % scale 0 is the no-effect control and ±100 the full control effect. In short, it runs like this: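 Entry of VSV-G pseudotyped particles into human ACE2-expressing HEK293 cells was measured by luciferase luminescence 48 h after infection, with compound added 1 h beforehand.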
Assay [12] has as its target Ubiquitin carboxyl-terminal hydrolase 1 (Homo sapiens) (UniProt O94782). Description: Inhibitors of USP1/UAF1: Pilot qHTS (AID 504865; active means well fitted curve in the direction sought with a large enough effect; an effect the other way counts as inactive or inconclusive;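 further: rhodamine fluorescence freed from ubiquitin-rhodamine substrate followed over time; top concentration of the series differs between compounds; on the % scale 0 is the no-effect control and ±100 the full control effect; nearly all actives have a fitted effect of over 35% in size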). In short, it runs like this:
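Enzyme-free wells gave the negative control, while test wells held 1nM USP1/UAF1 preincubated with compound for 15 min at room temperature. Ub-Rho at 150nM final started the reaction, and fluorescence at 480/540 nm was recorded kinetically.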

Assay [13] has as its target Alpha-galactosidase (Coffea arabica) (UniProt Q42656). The assay is described as follows: Counterscreen for Glucocerebrosidase Inhibitors: qHTS Assay for Coffee Bean alpha-Galactosidase at pH 5.9 (AID 998; active means well fitted curve in the direction sought with a large enough effect; an effect the other way counts as inactive or inconclusive;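 further: plate controls were uninhibited enzyme for no effect and no-enzyme basal signal for full effect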). In short, it runs like this:
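Compounds were titrated from 0.7 nM to 77 uM against green coffee bean alpha-galactosidase (2 nM) using 80 uM fluorogenic 4-methylumbelliferyl substrate. After 20 min at room temperature, reactions were stopped at pH 10 and read by fluorescence.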

[14] abbreviates: measured here: cell count channel max response.
[15] abbreviates: measured here: lipid channel max response.

Each structure is given as a SMILES string. Results filed as inconclusive are left out. The source made the active and inactive calls. Unless noted, the call rests on the fitted dose curve.

Cytochrome P450 2D6 (Homo sapiens), sequence (P10635 whole entry, looked up): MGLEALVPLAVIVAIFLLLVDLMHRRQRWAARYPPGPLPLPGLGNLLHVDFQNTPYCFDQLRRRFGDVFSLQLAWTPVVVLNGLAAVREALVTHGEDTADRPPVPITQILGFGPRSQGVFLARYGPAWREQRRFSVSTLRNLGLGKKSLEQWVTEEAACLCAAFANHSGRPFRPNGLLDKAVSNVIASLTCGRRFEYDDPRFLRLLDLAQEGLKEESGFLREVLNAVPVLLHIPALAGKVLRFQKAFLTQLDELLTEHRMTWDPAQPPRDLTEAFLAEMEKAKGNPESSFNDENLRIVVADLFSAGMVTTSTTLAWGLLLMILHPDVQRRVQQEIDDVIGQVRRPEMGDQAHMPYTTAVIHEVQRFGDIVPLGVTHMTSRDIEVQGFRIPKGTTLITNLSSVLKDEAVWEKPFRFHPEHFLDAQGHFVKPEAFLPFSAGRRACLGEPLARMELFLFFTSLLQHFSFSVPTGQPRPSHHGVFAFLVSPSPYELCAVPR
Cytochrome P450 3A4 (Homo sapiens), sequence (P08684 whole entry, looked up): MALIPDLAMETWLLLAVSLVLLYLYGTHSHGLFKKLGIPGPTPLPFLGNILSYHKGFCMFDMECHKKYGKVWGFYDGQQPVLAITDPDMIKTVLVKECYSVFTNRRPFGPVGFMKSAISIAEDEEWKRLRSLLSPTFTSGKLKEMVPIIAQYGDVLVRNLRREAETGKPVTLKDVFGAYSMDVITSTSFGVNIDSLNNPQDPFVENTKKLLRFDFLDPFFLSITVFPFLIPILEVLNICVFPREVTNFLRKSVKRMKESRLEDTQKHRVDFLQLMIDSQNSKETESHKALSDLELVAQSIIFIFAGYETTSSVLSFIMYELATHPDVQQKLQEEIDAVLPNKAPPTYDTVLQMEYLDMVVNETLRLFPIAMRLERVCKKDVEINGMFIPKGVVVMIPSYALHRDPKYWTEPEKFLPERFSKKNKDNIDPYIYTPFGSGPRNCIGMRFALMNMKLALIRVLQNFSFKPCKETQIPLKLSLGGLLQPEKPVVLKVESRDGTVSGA
Cytochrome P450 2C9 (Homo sapiens), sequence (P11712 whole entry, looked up): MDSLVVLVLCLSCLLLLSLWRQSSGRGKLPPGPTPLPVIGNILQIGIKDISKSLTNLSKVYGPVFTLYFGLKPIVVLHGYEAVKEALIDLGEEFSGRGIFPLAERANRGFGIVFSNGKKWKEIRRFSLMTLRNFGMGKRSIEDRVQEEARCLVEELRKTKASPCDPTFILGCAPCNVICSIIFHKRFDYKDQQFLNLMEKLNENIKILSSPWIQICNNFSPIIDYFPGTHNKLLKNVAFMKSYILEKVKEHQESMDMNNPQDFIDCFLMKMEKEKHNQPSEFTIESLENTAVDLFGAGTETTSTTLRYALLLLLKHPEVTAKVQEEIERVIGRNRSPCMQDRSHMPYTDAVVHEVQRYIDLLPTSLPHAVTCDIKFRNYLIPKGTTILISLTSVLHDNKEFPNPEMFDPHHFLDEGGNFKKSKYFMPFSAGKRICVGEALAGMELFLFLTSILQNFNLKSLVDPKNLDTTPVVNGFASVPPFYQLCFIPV
Ubiquitin carboxyl-terminal hydrolase 1 (Homo sapiens), sequence (O94782 whole entry, looked up): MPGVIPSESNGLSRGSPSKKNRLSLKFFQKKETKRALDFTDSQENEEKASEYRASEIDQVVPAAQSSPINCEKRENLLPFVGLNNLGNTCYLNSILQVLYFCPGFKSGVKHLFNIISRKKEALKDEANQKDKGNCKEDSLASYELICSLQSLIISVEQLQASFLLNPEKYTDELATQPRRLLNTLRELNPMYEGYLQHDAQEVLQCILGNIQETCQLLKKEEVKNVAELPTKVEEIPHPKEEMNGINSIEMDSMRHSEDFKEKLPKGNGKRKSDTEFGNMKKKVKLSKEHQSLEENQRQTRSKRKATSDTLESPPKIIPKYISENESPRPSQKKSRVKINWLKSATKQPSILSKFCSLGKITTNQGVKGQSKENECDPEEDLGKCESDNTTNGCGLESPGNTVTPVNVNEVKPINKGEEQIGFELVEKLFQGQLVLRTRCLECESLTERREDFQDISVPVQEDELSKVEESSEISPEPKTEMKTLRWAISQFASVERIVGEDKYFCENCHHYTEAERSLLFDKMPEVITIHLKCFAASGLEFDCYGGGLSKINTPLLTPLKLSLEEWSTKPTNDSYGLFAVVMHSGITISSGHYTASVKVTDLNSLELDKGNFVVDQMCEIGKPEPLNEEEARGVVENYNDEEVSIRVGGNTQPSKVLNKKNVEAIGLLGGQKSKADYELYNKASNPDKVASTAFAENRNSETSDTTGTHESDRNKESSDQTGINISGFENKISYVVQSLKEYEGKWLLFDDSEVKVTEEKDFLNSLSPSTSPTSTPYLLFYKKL
Alpha-galactosidase (Coffea arabica), sequence (Q42656 whole entry, looked up): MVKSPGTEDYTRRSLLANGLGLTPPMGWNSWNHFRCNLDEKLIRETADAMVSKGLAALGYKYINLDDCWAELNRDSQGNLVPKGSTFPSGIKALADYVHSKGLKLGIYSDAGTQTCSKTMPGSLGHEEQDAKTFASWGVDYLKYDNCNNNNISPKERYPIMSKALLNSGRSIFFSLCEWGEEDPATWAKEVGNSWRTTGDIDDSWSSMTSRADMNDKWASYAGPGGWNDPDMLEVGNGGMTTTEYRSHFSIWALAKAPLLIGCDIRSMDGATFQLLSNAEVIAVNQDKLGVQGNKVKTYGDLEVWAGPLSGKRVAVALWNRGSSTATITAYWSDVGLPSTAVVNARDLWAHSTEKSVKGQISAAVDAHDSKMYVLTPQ

Turning to `CC(=O)OC1CC[C@@]2(C)C3CC[C@]4(C)C(=O)CCC4C3CC[C@H]2C1` (stereo not given in full), the Potency result in assay [1], in [2] and in assay [3] was “inactive” throughout. The activity change, negative = inhibition in assay [4] (at 57.5 µM (top of the series)) is -0.903% (inactive). The max response is -8.94% in assay [4] (setting [14]) and -14.8% in assay [4] (setting [15]).

On to `COc1cc(C2c3cc4c(c(O)c3CC3COC(=O)C32)OCO4)cc(OC)c1OC` (stereo not given), for which the Potency in assay [1] is 1 µM (active). Further, in assay [5], the Potency result is “inactive”. The activity change, negative = inhibition in assay [4] (at 57.5 µM (top of the series)) was 3.6% (inactive). In addition, the max response in assay [4] (setting [14]) was determined as 11.9%; in assay [4] (setting [15]) it was 14.5%.

Turning to `Oc1ccc2c3c1OC1C(O)CC[C@]4(O)C(C2)N(CC2CCC2)CC[C@]314` (stereo not given in full), the Potency result in assay [2] and in [3] was “inactive” in each case. For the same molecule, the activity change, negative = inhibition in [4] (at 57.5 µM (top of the series)) was -5.68% (inactive). The max response in [4] (setting [14]) stood at 13.5%; in assay [4] (setting [15]), 9.11%.

In the case of `CCOC(=O)/C=C/[C@H](C[C@@H]1CCNC1=O)NC(=O)[C@@H](CC(=O)[C@@H](NC(=O)c1cc(C)on1)C(C)C)Cc1ccc(F)cc1`, the Potency result in assay [6] was “inactive”. Moreover, in [7], the Potency is 4.77 µM (active).

Consider `O=C(Nc1cc(Oc2cc(F)c(NC(=O)C3(C(=O)Nc4ccc(F)cc4)CC3)cc2F)ccn1)C1CC1`, for which the Potency was 21.5 µM (active) in [8] and 15.2 µM (active) in assay [11]. Moreover, the Potency entry in [9] is “inactive”. Moreover, in assay [10], the activity change, negative = inhibition was -38.1%.

As for `O=C(Nc1cccnc1)c1cc(-c2ccnc(F)c2)ccc1OCc1ccccc1`, the Potency entry in assay [8], in assay [9] and in assay [11] was “inactive” each time. For the same molecule, in assay [10], the activity change, negative = inhibition was -5.26%.

In the case of `CC(=O)OC1CC2C(C)(C)C(O)C=C[C@@]2(C)C2CC[C@]3(C)C(=CC(=O)OC3c3ccoc3)[C@]12C` (stereo not given in full), the Potency entry in assay [5], in [2] and in assay [3] was “inactive” throughout. Also, the activity change, negative = inhibition in assay [4] (at 57.5 µM (top of the series)) is 6.31% (inactive). The results for the max response in assay [4] (setting [14]) and in assay [4] (setting [15]) were -2.89% and 6.06%, respectively.

On to `CC(=O)Oc1ccc(Cl)c2cccnc12`, for which the Potency result in [1], in [2], in assay [3], in assay [12], in [6] and in assay [7] was “inactive” throughout.

Consider `CCC(CO)NC(=O)C1C=C2c3cccc4[nH]cc(c34)CC2N(C)C1` (stereo not given), for which the Potency entry in assay [2] and in [3] was “inactive” throughout. The activity change, negative = inhibition in assay [4] (at 57.5 µM (top of the series)) was 10.6% (inactive). The max response in assay [4] (setting [14]) amounted to 3.07%; in assay [4] (setting [15]), 18.5%.

With `CS(=O)(=O)c1ccc(-c2cnc(NCc3ccco3)n3cnnc23)cc1`, in [8], the Potency is 27.1 µM (active). The Potency entry in assay [9] and in assay [11] was “inactive” in each case. The activity change, negative = inhibition in assay [10] is -43.5%.

Take `CC(C)C[C@H]1C(=O)N2CCC[C@@H]2[C@]2(O)O[C@](NC(=O)[C@H]3C=C4c5cccc6[nH]c(Br)c(c56)C[C@H]4N(C)C3)(C(C)C)C(=O)N12`: the outcome in [13] was inactive. The activity change, negative = inhibition in [4] (at 25.7 µM (top of the series)) was -0.675% (inactive). Moreover, the max response in assay [4] (setting [14]) is -7.2%; in assay [4] (setting [15]), -5.42%.

For `CC#CC(=O)N1CC[C@@H](n2c(=O)n(-c3ccc(Oc4ccccc4)cc3)c3c(N)ncnc32)C1`, in [8], the Potency is 21.5 µM (active).

On to `CCOc1ccc(NC(=O)Cn2cc(C(=O)c3ccccc3)c3ccccc32)cc1`, for which, in [7], the Potency was 16.9 µM (active).

For the molecule `CN(C)[C@@H]1C(=O)C(C(N)=O)C(=O)[C@@]2(O)C(=O)C3C(=O)c4c(O)ccc(Cl)c4[C@@](C)(O)C3C[C@@H]12` (stereo not given in full), the Potency entry in [6] and in assay [7] was “inactive” in each case.

(Values after PubChem BioAssay (NCATS).)
